Results filed as inconclusive are left out. Active and inactive are the calls of the source. Rule for the calls, unless noted: active = hit-call score of the fitted dose curve at least 0.9, where 1 is the maximum; inconclusive = response in the unintended direction; inactive = score below 0.9.
Experiments:
[1] = ATG_TGFb_CIS: Attagene CIS-FACTORIAL HepG2 Assay for human Transforming Growth Factor (TGF) (AID 2282967; active = hit-call score of the fitted dose curve at least 0.9, where 1 is the maximum; inactive = score below 0.9); conditions: HepG2 Attagene CIS TGFb reporter, mRNA transcription; actives raise or lower the signal
How it was run: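 Bidirectional fitting relative to DMSO gave the endpoint. Underlying data: reporter mRNA from HepG2 cells carrying transiently transfected cis-regulated reporter constructs, harvested 24 h after dosing and analyzed by RT-PCR and capillary electrophoresis.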

[2] = ATG_VDRE_CIS: Attagene CIS-FACTORIAL HepG2 Assay for human Vitamin D Receptor Element (VDRE) (AID 2282968; active = hit-call score of the fitted dose curve at least 0.9, where 1 is the maximum; inactive = score below 0.9); conditions: HepG2 VDRE cis-reporter transcription, actives raise or lower the signal
How it was run: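 Cell-based multiplexed reporter format in human liver HepG2 cells, 24 h post-dose. Fluorescence from capillary electrophoresis of reporter cDNA gives the signal, with DMSO as negative control and baseline.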

[3] = molecular target: Estrogen receptor (Homo sapiens) (UniProt P03372); assay: ATG_ERa_TRANS: Attagene TRANS-FACTORIAL HepG2 Assay for human Estrogen Receptor alpha (ERa) (AID 2282970); conditions: HepG2 Attagene TRANS ERa GAL4 reporter, mRNA
How it was run: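 Human liver HepG2, transient transfection of multiple GAL4-UAS reporter units; TRANS format (exogenous NR-Gal4 chimera). 24 h dosing. Readout: reporter mRNA, RT-PCR, 6-FAM primer extension, HpaI digest, capillary electrophoresis. Positive direction vs DMSO.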

[4] = molecular target: X-box-binding protein 1 (Homo sapiens) (UniProt P17861); assay: ATG_Xbp1_CIS: Attagene CIS-FACTORIAL HepG2 Assay for human X-box Binding Protein 1 (XBP1) (AID 2282972; active = hit-call score of the fitted dose curve at least 0.9, where 1 is the maximum; inactive = score below 0.9); conditions: HepG2 XBP1 cis-element reporter, Attagene multiplex; actives raise or lower the signal
How it was run: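 After a 24-hour chemical exposure of HepG2 cells carrying cis-regulated reporters, reporter mRNA levels are assessed. Quantification uses RT-PCR, 6-FAM labelling and capillary electrophoresis. Gain- or loss-of-signal is fitted against DMSO.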

[5] = ATG_GAL4_TRANS: Attagene TRANS-FACTORIAL HepG2 Assay for GAL4 (Internal Marker) (AID 2282976); conditions: HepG2 Attagene TRANS GAL4 internal marker reporter
How it was run: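 First, HepG2 cells were transfected with reporter units under GAL4-UAS control. Next, they were treated with chemical for 24 h. Finally, RNA was reverse-transcribed, PCR-amplified, FAM-labelled and resolved by capillary electrophoresis, with induction scored against DMSO.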

[6] = molecular target: Glucocorticoid receptor (Homo sapiens) (UniProt P04150); assay: ATG_GR_TRANS: Attagene TRANS-FACTORIAL HepG2 Assay for human Glucocorticoid Receptor (GR) (AID 2282978); conditions: HepG2 Attagene TRANS GR reporter, mRNA transcription;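 note: activators score as hits since higher reporter transcript over DMSO is fitted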
How it was run: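 Transient MRTU transfection of HepG2 (GAL4-UAS reporters, exogenous NR-GAL4 chimeras), 24 h dosing. Readout: reporter transcript via RT-PCR + capillary electrophoresis fluorescence. Positive direction vs DMSO baseline.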

[7] = molecular target: Hepatocyte nuclear factor 4-alpha (Homo sapiens) (UniProt P41235); assay: ATG_HNF4a_TRANS: Attagene TRANS-FACTORIAL HepG2 Assay for human Hepatocyte Nuclear Factor 4 alpha (HNF4a) (AID 2282982); conditions: HepG2 HNF4a transactivation reporter, mRNA readout
How it was run: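 Gain-of-signal mRNA induction, relative to DMSO vehicle, was read after 24 h compound treatment of HepG2 cells bearing transfected GAL4-UAS reporters. Detection used RT-PCR, 6-FAM primer extension and capillary electrophoresis.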

[8] = ATG_M_06_TRANS: Attagene TRANS-FACTORIAL HepG2 Assay for M06 Transcription Factor (Internal Marker) (AID 2282983); conditions: HepG2 Attagene TRANS M06 internal marker reporter;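 for AC50: potency for rise in reporter mRNA above DMSO baseline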
How it was run: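 Transfect HepG2 with MRTUs → dose compounds 24 h → isolate RNA, oligo(dT) RT → PCR with reporter primers → 6-FAM primer extension → HpaI digest → CE fragment analysis. Positive direction vs DMSO.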

[9] = ATG_M_32_TRANS: Attagene TRANS-FACTORIAL HepG2 Assay for M32 Transcription Factor (Internal Marker) (AID 2282984); conditions: HepG2 Attagene TRANS M32 internal marker reporter
How it was run: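 Capillary electrophoresis of 6-FAM-labelled reporter fragments gives the signal; data fitted for gain over DMSO negative control. Source: HepG2 cells bearing transient multiple reporter transcription units, 24 h exposure.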

[10] = molecular target: Nuclear receptor subfamily 4 group A member 2 (Homo sapiens) (UniProt P43354); assay: ATG_NURR1_TRANS: Attagene TRANS-FACTORIAL HepG2 Assay for human Nuclear Receptor Related Protein 1 (NURR1) (AID 2282985); conditions: HepG2 Attagene TRANS reporter, mRNA readout
How it was run: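 HepG2 / transient MRTU transfection / 24 h compound exposure / RT-PCR + CE fluorescence of reporter mRNA / gain-of-signal vs DMSO.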

[11] = molecular target: Nuclear respiratory factor 1 (Homo sapiens) (UniProt Q16656); assay: ATG_NRF1_CIS: Attagene CIS-FACTORIAL HepG2 Assay for human Nuclear Respiratory Factor 1 (NRF1) Orphan Gene (AID 2282987; active = hit-call score of the fitted dose curve at least 0.9, where 1 is the maximum; inactive = score below 0.9); conditions: HepG2 NRF1 cis-element reporter, Attagene multiplex; actives raise or lower the signal
How it was run: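 Endogenous NRF1-driven reporter transcription measured in transiently transfected human HepG2 liver cells. Readout: reporter mRNA by RT-PCR and capillary electrophoresis with fluorescence detection, 24 h post-dosing. Gain or loss of signal fitted relative to DMSO baseline.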

[12] = molecular target: Oxysterols receptor LXR-alpha (Homo sapiens) (UniProt Q13133); assay: ATG_LXRa_TRANS: Attagene TRANS-FACTORIAL HepG2 Assay for human Liver X Receptor alpha (LXRa) (AID 2282980); conditions: HepG2 Attagene TRANS reporter, LXRa transactivation
How it was run: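 Transfect HepG2 with GAL4-UAS multiplex reporter constructs (TRANS format, chimeric receptor-GAL4); treat 24 h; extract RNA, reverse-transcribe, PCR-amplify, FAM-label, HpaI-digest; resolve fragments by capillary electrophoresis. Upward response vs DMSO.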

[13] = molecular target: Androgen receptor (Homo sapiens) (UniProt P10275); assay: ATG_AR_TRANS: Attagene TRANS-FACTORIAL HepG2 Assay for human Androgen Receptor (AR) (AID 2282973); conditions: HepG2 Attagene TRANS-FACTORIAL AR reporter transcription
How it was run: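 Steps: transfect HepG2 with multiple GAL4-UAS reporter transcription units (TRANS format, exogenous NR-Gal4 protein); dose 24 h; isolate RNA, reverse-transcribe, PCR-amplify, FAM-label, HpaI-digest; resolve by capillary electrophoresis. Positive direction vs DMSO.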

[14] = ATG_M_19_TRANS: Attagene TRANS-FACTORIAL HepG2 Assay for M19 Transcription Factor (Internal Marker) (AID 2282974); conditions: HepG2 Attagene TRANS-FACTORIAL M19 internal marker reporter
How it was run: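 24 h chemical exposure of transiently transfected HepG2 (MRTU library). RNA → oligo(dT) RT → PCR → 6-FAM labelling → HpaI cut → CE fluorescence. Positive-direction fit vs DMSO baseline; background internal-marker readout.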

[15] = molecular target: Bile acid receptor (Homo sapiens) (UniProt Q96RI1); assay: ATG_FXR_TRANS: Attagene TRANS-FACTORIAL HepG2 Assay for Farnesoid X Receptor (FXR) (AID 2282979); conditions: HepG2 Attagene TRANS FXR-GAL4 reporter transcription;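 note: hits raise reporter mRNA above DMSO so AC50 marks FXR activation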
How it was run: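 Transient transfection of HepG2 with multiplexed GAL4-UAS reporter units; exogenous FXR-GAL4 chimera. Dose 24 h → TriZol RNA → oligo(dT) RT → PCR, 6-FAM primer extension, HpaI cut → CE. Gain vs DMSO.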

[16] = molecular target: Transcriptional activator Myb (Homo sapiens) (UniProt P10242); assay: ATG_Myb_CIS: Attagene CIS-FACTORIAL HepG2 Assay for human Myeloblastosis (Myb) Proto-Oncogene Transcription Factor (AID 2282986; active = hit-call score of the fitted dose curve at least 0.9, where 1 is the maximum; inactive = score below 0.9); conditions: HepG2 Attagene CIS-FACTORIAL Myb reporter transcription; actives raise or lower the signal
How it was run: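 HepG2, transient MRTU transfection (cis-element promoters, endogenous TF activity), 24 h compound exposure. Readout: reporter mRNA via RT-PCR, 6-FAM labeling, HpaI digest, capillary electrophoresis. Gain/loss fit vs DMSO.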

[17] = molecular target: Oxysterols receptor LXR-beta (Homo sapiens) (UniProt P55055); assay: ATG_LXRb_TRANS: Attagene TRANS-FACTORIAL HepG2 Assay for human Liver X Receptor beta (LXRb) (AID 2282981); conditions: HepG2 Attagene TRANS GAL4-LXRb reporter, mRNA
How it was run: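 Gain-of-signal mRNA reporter endpoint, DMSO as negative control. Transiently transfected HepG2 cells carrying the NR-Gal4 chimera and GAL4-UAS reporter units were treated 24 h; transcripts quantified by RT-PCR and capillary electrophoresis fluorescence.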

[18] = molecular target: Steroid hormone receptor ERR1 (Homo sapiens) (UniProt P11474); assay: ATG_ERRa_TRANS: Attagene TRANS-FACTORIAL HepG2 Assay for human Estrogen-Related Receptor alpha (ERRa) (AID 2282971); conditions: HepG2 Attagene TRANS reporter, ERRa transactivation
How it was run: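 Reporter transcript induction was quantified by RT-PCR and capillary electrophoresis of FAM-labelled, HpaI-cut products after 24 h treatment of HepG2 cells carrying transiently transfected GAL4-UAS reporter units and an exogenous ERRa-Gal4 fusion; activity scored as increase over DMSO.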

[19] = ATG_M_61_TRANS: Attagene TRANS-FACTORIAL HepG2 Assay for M61 Transcription Factor (Internal Marker) (AID 2282988; active = hit-call score of the fitted dose curve at least 0.9, where 1 is the maximum; inactive = score below 0.9); conditions: HepG2 Attagene TRANS M61 internal marker reporter
How it was run: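 Background-control reporter transcript, measured after 24 h chemical exposure of transiently transfected HepG2 cells carrying multiple GAL4-UAS reporter units. Read-out by RT-PCR with 6-FAM primer extension and capillary electrophoresis, gain of signal versus DMSO.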

Measured: AC50

Chain of Glucocorticoid receptor (Homo sapiens) (P04150 whole entry, looked up, the tested form may be a part): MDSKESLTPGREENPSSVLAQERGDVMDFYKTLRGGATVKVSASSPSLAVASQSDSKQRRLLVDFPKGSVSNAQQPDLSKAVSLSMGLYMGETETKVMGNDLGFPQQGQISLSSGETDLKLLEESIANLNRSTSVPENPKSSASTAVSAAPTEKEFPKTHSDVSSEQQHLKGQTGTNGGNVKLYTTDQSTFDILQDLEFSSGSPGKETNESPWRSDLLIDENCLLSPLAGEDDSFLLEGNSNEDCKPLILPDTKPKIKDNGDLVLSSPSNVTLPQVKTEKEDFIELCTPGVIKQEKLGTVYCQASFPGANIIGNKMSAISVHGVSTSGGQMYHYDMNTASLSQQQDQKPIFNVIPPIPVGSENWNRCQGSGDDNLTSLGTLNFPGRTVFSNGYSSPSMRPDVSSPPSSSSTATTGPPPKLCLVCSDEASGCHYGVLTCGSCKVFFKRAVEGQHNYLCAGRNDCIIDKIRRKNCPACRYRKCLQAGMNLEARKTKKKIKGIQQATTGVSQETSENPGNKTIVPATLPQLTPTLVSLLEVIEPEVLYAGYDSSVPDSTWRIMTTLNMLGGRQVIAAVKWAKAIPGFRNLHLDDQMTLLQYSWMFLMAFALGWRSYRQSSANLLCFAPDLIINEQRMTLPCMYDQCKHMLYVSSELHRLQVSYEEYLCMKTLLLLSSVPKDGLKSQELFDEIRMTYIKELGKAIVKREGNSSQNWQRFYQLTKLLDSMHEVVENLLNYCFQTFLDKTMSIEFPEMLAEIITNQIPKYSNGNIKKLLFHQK
Chain of X-box-binding protein 1 (Homo sapiens) (P17861 whole entry, looked up): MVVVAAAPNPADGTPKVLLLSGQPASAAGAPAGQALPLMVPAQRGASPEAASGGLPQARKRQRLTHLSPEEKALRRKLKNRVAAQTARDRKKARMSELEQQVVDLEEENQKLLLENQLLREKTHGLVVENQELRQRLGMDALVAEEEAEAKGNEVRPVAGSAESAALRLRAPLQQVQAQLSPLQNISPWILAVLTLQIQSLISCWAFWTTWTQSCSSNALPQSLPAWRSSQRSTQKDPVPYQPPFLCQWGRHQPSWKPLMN
Chain of Oxysterols receptor LXR-beta (Homo sapiens) (P55055 whole entry, looked up, the tested form may be a part): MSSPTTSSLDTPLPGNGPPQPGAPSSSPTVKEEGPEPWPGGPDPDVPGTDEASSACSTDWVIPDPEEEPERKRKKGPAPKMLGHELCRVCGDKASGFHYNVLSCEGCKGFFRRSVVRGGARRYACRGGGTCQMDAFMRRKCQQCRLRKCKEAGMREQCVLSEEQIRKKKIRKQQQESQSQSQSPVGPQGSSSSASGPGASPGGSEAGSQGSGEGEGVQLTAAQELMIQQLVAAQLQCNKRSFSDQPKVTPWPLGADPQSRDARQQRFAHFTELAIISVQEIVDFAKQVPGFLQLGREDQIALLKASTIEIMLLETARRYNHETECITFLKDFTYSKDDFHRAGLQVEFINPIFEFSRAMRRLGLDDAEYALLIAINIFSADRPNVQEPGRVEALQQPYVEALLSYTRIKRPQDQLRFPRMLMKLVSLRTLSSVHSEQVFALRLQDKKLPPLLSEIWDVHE
Chain of Bile acid receptor (Homo sapiens) (Q96RI1 whole entry, looked up, the tested form may be a part): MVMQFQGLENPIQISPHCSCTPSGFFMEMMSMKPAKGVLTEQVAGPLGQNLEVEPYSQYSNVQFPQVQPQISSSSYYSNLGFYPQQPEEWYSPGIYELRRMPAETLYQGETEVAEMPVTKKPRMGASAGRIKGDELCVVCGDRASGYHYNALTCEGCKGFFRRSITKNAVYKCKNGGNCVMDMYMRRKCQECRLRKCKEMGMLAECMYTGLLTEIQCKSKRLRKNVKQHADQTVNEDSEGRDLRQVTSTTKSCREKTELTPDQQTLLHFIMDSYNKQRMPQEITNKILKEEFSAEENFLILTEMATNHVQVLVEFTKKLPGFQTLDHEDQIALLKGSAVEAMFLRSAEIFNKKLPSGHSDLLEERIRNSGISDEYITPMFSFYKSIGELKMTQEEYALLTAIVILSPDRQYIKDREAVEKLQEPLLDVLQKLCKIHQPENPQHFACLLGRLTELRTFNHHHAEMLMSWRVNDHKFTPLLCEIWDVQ
Chain of Estrogen receptor (Homo sapiens) (P03372 whole entry, looked up, the tested form may be a part): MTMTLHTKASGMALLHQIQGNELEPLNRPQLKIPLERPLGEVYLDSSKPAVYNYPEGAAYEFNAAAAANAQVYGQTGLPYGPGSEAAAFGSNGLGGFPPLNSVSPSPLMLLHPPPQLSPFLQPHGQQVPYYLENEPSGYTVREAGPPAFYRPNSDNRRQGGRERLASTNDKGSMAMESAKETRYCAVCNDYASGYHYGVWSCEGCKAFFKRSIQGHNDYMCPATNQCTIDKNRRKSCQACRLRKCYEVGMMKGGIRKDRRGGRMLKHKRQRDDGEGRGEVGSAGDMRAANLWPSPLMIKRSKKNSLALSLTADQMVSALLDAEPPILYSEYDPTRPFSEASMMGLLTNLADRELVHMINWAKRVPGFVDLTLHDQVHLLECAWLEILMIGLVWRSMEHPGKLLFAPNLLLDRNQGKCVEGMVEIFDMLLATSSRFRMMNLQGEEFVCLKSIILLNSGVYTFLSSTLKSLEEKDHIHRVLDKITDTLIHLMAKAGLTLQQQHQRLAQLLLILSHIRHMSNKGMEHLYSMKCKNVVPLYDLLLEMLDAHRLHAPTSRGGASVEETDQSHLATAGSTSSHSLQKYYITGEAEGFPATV
Chain of Nuclear respiratory factor 1 (Homo sapiens) (Q16656 whole entry, looked up): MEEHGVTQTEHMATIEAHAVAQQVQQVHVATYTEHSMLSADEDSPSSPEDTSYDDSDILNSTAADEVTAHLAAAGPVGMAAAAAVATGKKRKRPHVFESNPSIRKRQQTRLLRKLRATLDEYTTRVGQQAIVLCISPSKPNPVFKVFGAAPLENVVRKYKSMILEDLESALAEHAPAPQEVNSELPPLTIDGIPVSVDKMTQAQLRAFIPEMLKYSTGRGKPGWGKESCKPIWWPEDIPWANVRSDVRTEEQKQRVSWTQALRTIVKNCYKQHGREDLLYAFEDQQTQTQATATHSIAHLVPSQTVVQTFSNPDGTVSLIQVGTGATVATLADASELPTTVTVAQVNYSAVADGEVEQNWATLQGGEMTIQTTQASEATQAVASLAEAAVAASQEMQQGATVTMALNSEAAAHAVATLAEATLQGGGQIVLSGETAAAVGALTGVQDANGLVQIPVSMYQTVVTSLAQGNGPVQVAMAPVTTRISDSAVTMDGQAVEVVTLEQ
Chain of Oxysterols receptor LXR-alpha (Homo sapiens) (Q13133 whole entry, looked up, the tested form may be a part): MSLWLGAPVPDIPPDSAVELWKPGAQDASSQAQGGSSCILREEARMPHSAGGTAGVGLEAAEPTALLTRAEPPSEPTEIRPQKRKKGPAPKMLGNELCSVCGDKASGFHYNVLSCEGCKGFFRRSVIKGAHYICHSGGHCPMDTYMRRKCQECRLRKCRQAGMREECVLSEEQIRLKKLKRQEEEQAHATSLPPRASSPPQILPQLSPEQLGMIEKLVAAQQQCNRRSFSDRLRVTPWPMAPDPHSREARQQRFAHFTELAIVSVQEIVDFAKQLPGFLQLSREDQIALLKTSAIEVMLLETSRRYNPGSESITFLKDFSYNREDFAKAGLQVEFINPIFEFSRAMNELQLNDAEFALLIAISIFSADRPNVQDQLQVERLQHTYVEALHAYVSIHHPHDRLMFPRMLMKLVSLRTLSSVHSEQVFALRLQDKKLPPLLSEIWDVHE
Chain of Transcriptional activator Myb (Homo sapiens) (P10242 whole entry, looked up): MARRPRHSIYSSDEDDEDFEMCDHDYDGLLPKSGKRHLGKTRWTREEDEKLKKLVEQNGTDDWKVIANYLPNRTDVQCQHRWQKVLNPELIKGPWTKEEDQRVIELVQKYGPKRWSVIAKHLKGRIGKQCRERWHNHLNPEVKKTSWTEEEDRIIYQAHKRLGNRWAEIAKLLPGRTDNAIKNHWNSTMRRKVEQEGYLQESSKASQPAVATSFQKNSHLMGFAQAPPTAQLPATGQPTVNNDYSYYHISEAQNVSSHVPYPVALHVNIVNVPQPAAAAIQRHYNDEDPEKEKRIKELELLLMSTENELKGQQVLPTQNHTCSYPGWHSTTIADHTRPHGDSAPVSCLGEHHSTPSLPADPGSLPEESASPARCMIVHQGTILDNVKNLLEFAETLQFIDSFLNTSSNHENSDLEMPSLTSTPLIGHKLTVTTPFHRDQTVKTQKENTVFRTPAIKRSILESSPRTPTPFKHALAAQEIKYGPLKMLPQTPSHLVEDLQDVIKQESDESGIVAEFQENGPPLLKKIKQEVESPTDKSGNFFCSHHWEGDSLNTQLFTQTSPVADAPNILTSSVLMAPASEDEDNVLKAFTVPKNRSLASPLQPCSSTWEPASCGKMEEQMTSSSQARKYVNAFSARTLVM
Chain of Nuclear receptor subfamily 4 group A member 2 (Homo sapiens) (P43354 whole entry, looked up): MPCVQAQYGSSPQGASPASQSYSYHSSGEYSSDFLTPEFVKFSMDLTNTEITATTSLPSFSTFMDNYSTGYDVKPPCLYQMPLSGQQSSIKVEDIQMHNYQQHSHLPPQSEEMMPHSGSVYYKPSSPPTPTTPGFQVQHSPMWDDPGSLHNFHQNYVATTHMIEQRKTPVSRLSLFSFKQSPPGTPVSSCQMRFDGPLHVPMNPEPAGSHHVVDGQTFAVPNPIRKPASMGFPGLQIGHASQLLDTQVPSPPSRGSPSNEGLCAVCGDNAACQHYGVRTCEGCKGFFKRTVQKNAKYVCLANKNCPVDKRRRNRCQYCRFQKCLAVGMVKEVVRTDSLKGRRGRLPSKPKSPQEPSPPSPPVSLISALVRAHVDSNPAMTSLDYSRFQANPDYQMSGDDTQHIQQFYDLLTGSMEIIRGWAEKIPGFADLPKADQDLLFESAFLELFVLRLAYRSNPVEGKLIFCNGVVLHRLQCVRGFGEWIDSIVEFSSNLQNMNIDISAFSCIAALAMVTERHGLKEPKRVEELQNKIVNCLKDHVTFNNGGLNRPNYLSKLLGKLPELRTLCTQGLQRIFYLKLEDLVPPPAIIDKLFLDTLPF

Clc1nc(Cl)nc(Cl)n1
not listed: [12] | [13] | [14] | [15] | [16] | [17] | [18] | [19]
inactive: all other assays above

CC1(C)Cc2cccc(O)c2O1
inactive: [1] | [2] | [3] | [4] | [5] | [12] | [7] | [8] | [10] | [11]

COS(=O)(=O)c1ccc(C)cc1
not listed: [8] | [17] | [18] | [19]
inactive: all other assays above

CC(=[OH+])/C=C(/C)[O-].CC(=[OH+])/C=C(/C)[O-].CC(=[OH+])/C=C(/C)[O-].[Fe]
not listed: [6] | [8] | [9] | [13] | [18] | [19]
inactive: all other assays above

CN(C)P(=O)(N(C)C)N(C)C
not listed: [6] | [10] | [13] | [19]
inactive: all other assays above

CCCCP(CCCC)CCCC
not listed: [6] | [8] | [9] | [10] | [13] | [18] | [19]
inactive: all other assays above

N#CCCO
inactive: [1] | [2] | [3] | [4] | [5] | [12] | [17] | [7] | [16] | [11]

CC(=O)c1cc(C(C)(C)C)cc2c1CCC2(C)C
active: [2] 25600 nM | [4] 75200 nM | [10] 27300 nM
not listed: [5] | [7] | [8] | [13] | [15] | [19]
inactive: all other assays above

CC(=O)OC(c1ccccc1)C(Cl)(Cl)Cl (stereo not drawn)
inactive: [1] | [2] | [4] | [14] | [6] | [15] | [17] | [9] | [16] | [11]
active: [3] 34800 nM

CCC[CH2][Sn]([CH2]CCC)([CH2]CCC)[O]C(=O)c1ccccc1
inactive: [1] | [4] | [5] | [17] | [9] | [16] | [11] | [19]
active: [2] 137 nM | [3] 774 nM | [7] 638 nM | [8] 703 nM | [10] 16.1 nM

— PubChem BioAssay (EPA / NIEHS)
